# Source: paper PMC11062922 (Nature Chemical Biology, 2023)
# Where two headings read alike, the source gives them in different places.
# Experiments:
# Set-up in all cases: species or system human, MV4-11 + K-562 + COLO205 + SK-N-BE2 + OVCAR-8
# CDK6 = settings: read-out: apparent Kd, compound concentrations: 100 nM and 1000 nM (sheet 'Samples'), n = 1
# ERCC2 = settings: read-out: apparent Kd, compound concentrations: 100 nM and 1000 nM (sheet 'Samples'), n = 1
# ILK = settings: read-out: apparent Kd; compound concentrations: 100 nM and 1000 nM (sheet 'Samples'), CATDS: 9.2277554070836695E-2; n = 1
# IRAK1 = settings: read-out: apparent Kd; compound concentrations: 100 nM and 1000 nM (sheet 'Samples'), CATDS: 0.100374426884943; n = 1
# MAPK11 = settings: read-out: apparent Kd; compound concentrations: 100 nM and 1000 nM (sheet 'Samples'), CATDS: 0.114875582953057; n = 1
# MAPK14 = settings: read-out: apparent Kd, compound concentrations: 100 nM and 1000 nM (sheet 'Samples'), n = 1
# NQO1 = settings: read-out: apparent Kd; compound concentrations: 100 nM and 1000 nM (sheet 'Samples'), CATDS: 0.102757075513336; n = 1
# PIK3CD = settings: read-out: apparent Kd; compound concentrations: 100 nM and 1000 nM (sheet 'Samples'), CATDS: 0.395344018245397; n = 1
# PRKCQ = settings: read-out: apparent Kd, compound concentrations: 100 nM and 1000 nM (sheet 'Samples'), n = 1
# RIOK2 = settings: read-out: apparent Kd; compound concentrations: 100 nM and 1000 nM (sheet 'Samples'), CATDS: 7.9590231457497898E-2; n = 1
# CDKL5 = settings: read-out: apparent Kd, compound concentrations: 100 nM and 1000 nM (sheet 'Samples'), n = 1
# ERBB3 = settings: read-out: apparent Kd; compound concentrations: 100 nM and 1000 nM (sheet 'Samples'), CATDS: 0.345701208148325; n = 1
# MYLK3 = settings: read-out: apparent Kd; compound concentrations: 100 nM and 1000 nM (sheet 'Samples'), CATDS: 0.366305815038865; n = 1
# CIT = settings: read-out: apparent Kd; compound concentrations: 100 nM and 1000 nM (sheet 'Samples'), CATDS: 7.5521196037373797E-2; n = 1
# CSNK1A1 = settings: read-out: apparent Kd; compound concentrations: 100 nM and 1000 nM (sheet 'Samples'), CATDS: 4.0949734681157798E-2; n = 1
# CSNK1D = settings: read-out: apparent Kd; compound concentrations: 100 nM and 1000 nM (sheet 'Samples'), CATDS: 7.5353596099526104E-2; n = 1
# CSNK1E = settings: read-out: apparent Kd; compound concentrations: 100 nM and 1000 nM (sheet 'Samples'), CATDS: 5.67501120580748E-2; n = 1
# DDR1 = settings: read-out: apparent Kd; compound concentrations: 100 nM and 1000 nM (sheet 'Samples'), CATDS: 5.04347105241187E-2; n = 1
# DDR2 = settings: read-out: apparent Kd; compound concentrations: 100 nM and 1000 nM (sheet 'Samples'), CATDS: 3.97356163806874E-2; n = 1
# MAPK10 = settings: read-out: apparent Kd; compound concentrations: 100 nM and 1000 nM (sheet 'Samples'), CATDS: 4.34774071226985E-2; n = 1
# MAPK9 = settings: read-out: apparent Kd; compound concentrations: 100 nM and 1000 nM (sheet 'Samples'), CATDS: 4.6959741652320801E-2; n = 1
# MAPKAPK2 = settings: read-out: apparent Kd; compound concentrations: 100 nM and 1000 nM (sheet 'Samples'), CATDS: 8.6501611072326803E-2; n = 1
# NLK = settings: read-out: apparent Kd; compound concentrations: 100 nM and 1000 nM (sheet 'Samples'), CATDS: 4.75025353654299E-2; n = 1
# RIPK2 = settings: read-out: apparent Kd; compound concentrations: 100 nM and 1000 nM (sheet 'Samples'), CATDS: 0.10770613005205; n = 1
# TNK1 = settings: read-out: apparent Kd; compound concentrations: 100 nM and 1000 nM (sheet 'Samples'), CATDS: 0.18410889385923901; n = 1
# TNK2 = settings: read-out: apparent Kd; compound concentrations: 100 nM and 1000 nM (sheet 'Samples'), CATDS: 0.19568733735508301; n = 1
# CLK1 = settings: read-out: apparent Kd; compound concentrations: 100 nM and 1000 nM (sheet 'Samples'), CATDS: 9.43888536674687E-2; n = 1
# CLK2 = settings: read-out: apparent Kd; compound concentrations: 100 nM and 1000 nM (sheet 'Samples'), CATDS: 0.135718758721844; n = 1
# GSK3A = settings: read-out: apparent Kd; compound concentrations: 100 nM and 1000 nM (sheet 'Samples'), CATDS: 0.18937077321649401; n = 1
# GSK3B = settings: read-out: apparent Kd; compound concentrations: 100 nM and 1000 nM (sheet 'Samples'), CATDS: 0.20850333664225901; n = 1
# ICK = settings: read-out: apparent Kd; compound concentrations: 100 nM and 1000 nM (sheet 'Samples'), CATDS: 0.107034687138564; n = 1
# PRKCA = settings: read-out: apparent Kd; compound concentrations: 100 nM and 1000 nM (sheet 'Samples'), CATDS: 8.3091420111897102E-2; n = 1
# PRKCB = settings: read-out: apparent Kd; compound concentrations: 100 nM and 1000 nM (sheet 'Samples'), CATDS: 7.1835327532873305E-2; n = 1
# PRKCD = settings: read-out: apparent Kd; compound concentrations: 100 nM and 1000 nM (sheet 'Samples'), CATDS: 8.6510432478471705E-2; n = 1
# PIM2 = settings: read-out: apparent Kd; compound concentrations: 100 nM and 1000 nM (sheet 'Samples'), CATDS: 0.49047797816886901; n = 1
structure (smiles),measurement,setting,value
Cl.Nc1c(C(=O)c2cccc(-c3cccnc3)c2)cnn1-c1ccc(F)cc1 [RO1162529-002],potency estimated from few doses,CDK6; CATDS: 9.94086879029107E-2,1190 nM
same,potency estimated from few doses,ERCC2; CATDS: 8.00195217918135E-2,2030 nM
same,potency estimated from few doses,ILK,1410 nM
same,potency estimated from few doses,IRAK1,1160 nM
same,potency estimated from few doses,MAPK11,877 nM
same,potency estimated from few doses,MAPK14; CATDS: 9.0546615649564399E-2,1470 nM
same,potency estimated from few doses,NQO1,1100 nM
same,potency estimated from few doses,PIK3CD,126 nM
same,potency estimated from few doses,PRKCQ; CATDS: 8.2854130075837501E-2,1850 nM
same,potency estimated from few doses,RIOK2,2060 nM
COc1cccc(-n2ncc3c(N/N=C/c4ccc(F)cc4)ncnc32)c1 [GW817396X],potency estimated from few doses,CDKL5; CATDS: 0.29608844643475601,2110 nM
same,potency estimated from few doses,ERBB3,1520 nM
same,potency estimated from few doses,MYLK3,1360 nM
Nc1nccc(-c2c(-c3ccc(F)cc3)ncn2C2CCN(Cc3ccccc3)CC2)n1 [SB-219980],potency estimated from few doses,CIT,142 nM
same,potency estimated from few doses,CSNK1A1,1790 nM
same,potency estimated from few doses,CSNK1D,143 nM
same,potency estimated from few doses,CSNK1E,362 nM
same,potency estimated from few doses,DDR1,584 nM
same,potency estimated from few doses,DDR2,2230 nM
same,potency estimated from few doses,ERCC2; CATDS: 0.16888440143106601,26.1 nM
same,potency estimated from few doses,MAPK10,1230 nM
same,potency estimated from few doses,MAPK14; CATDS: 0.113663446643848,53.6 nM
same,potency estimated from few doses,MAPK9,814 nM
same,potency estimated from few doses,MAPKAPK2,99.3 nM
same,potency estimated from few doses,NLK,770 nM
same,potency estimated from few doses,RIPK2,60 nM
same,potency estimated from few doses,TNK1,22.7 nM
same,potency estimated from few doses,TNK2,20.7 nM
Cn1cc(C2=C(c3cn(C)c4cc(N)ccc34)C(=O)NC2=O)c2ccccc21 [RO0317511-000],potency estimated from few doses,CDKL5; CATDS: 7.1774388141359599E-2,1810 nM
same,potency estimated from few doses,CLK1,816 nM
same,potency estimated from few doses,CLK2,386 nM
same,potency estimated from few doses,GSK3A,223 nM
same,potency estimated from few doses,GSK3B,193 nM
same,potency estimated from few doses,ICK,614 nM
same,potency estimated from few doses,PRKCA,1140 nM
same,potency estimated from few doses,PRKCB,1800 nM
same,potency estimated from few doses,PRKCD,1020 nM
same,potency estimated from few doses,PRKCQ; CATDS: 8.9522770196270404E-2,930 nM
O=C(Nc1n[nH]c2cc(-c3ccccc3F)ccc12)C1CC1 [SB-733371],potency estimated from few doses,CDK6; CATDS: 0.50989905801732505,1670 nM
same,potency estimated from few doses,PIM2,1800 nM
